# From PubChem
# Sfp inh – blocks B. subtilis Sfp PPTase activity; Q9F4F7; hit rate 3.5% among 310,000; Potency, µM, for inactives: largest response in the series, negative = inhibition, actives largely listed as inhibitors; Biochemical Sfp PPTase activity, qHTS;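 also: the enzyme is Sfp with the accession as filed and its product quenches rhodamine fluorescence; potency is read from the fitted curve at half-maximal effect; 0% = enzyme reaction without inhibitor and -100% = no enzyme wells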
#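 After 15 min at room temperature with compound, 15 nM Sfp received 5 uM rhodamine-CoA plus 12.5 uM BHQ-2-ybbR (50 mM Hepes pH 7.6, 10 mM MgCl2). Rate came from the fluorescence difference over 30 min, ex 525/em 598 nm.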
# FBPA coupling cs – inhibits coupling enzyme system, counter-screen for aldolase hits; coupling enzyme system counterscreen, AmpLite Red fluorescence; activity change, negative = inhibition, % at 58.2 µM, hits read low; hit rate 0.67% among 290,000; in the data active = activity change below about -30%
#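 Fluorescence at 525 nm excitation and 598 nm emission measured inhibition of the coupled detection system without aldolase. Compounds (at 57.5 uM final) were preincubated 10 min at room temperature with coupling enzyme reagent before a 20 min substrate/AmpLite Red step.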
# Tau FP inhib – blocks human tau fibril formation measured by polarization | K18 P301L tau heparin fibrillization, Alexa594 FP, 6 h | hit rate 0.39% among 280,000 | P10636 | Potency, µM (highest dose often 57.7 µM), inactives show at the top dose activity, negative = inhibition, hits mostly inhibitors | AID 1468; also: potency is read from the fitted curve at half-maximal effect; nearly all actives have a fitted effect of over 55% in size
# Target sequence (P10636 561-689 P618L limits assumed): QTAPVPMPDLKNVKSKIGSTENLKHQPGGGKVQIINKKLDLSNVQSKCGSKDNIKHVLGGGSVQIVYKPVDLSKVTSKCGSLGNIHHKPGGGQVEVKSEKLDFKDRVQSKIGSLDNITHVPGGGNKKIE
#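 Recombinant K18 P301L […], labeled with Alexa 594 at 0.24 uM over 15 uM unlabeled; heparin inducer 20 uM final; 37 C, 6 hr; FP endpoint.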
# Tau fibril ThT – inhibitors of human tau fibril formation, thioflavin T binding; recombinant tau K18 P301L, heparin-induced fibrillization, ThT fluorescence; Potency, µM (series often up to 57.4 µM), inactives show top-dose activity, negative = inhibition, most hits filed as inhibitors; hit rate 2.1% among 270,000; AID 1460; also: potency is read from the fitted curve at half-maximal effect; nearly all actives have a fitted effect of over 55% in size
#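 Tau K18 P301L fragment (15 uM unlabeled plus 0.24 uM Alexa 594-labeled) in 100 mM sodium acetate pH 7 with compound, fibrillization induced by 20 uM heparin for 6 hr at 37 C. Thioflavin T (30 uM) added, fluorescence read after 1 hr (ex 450, em 510 nm).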
# Tau fluor cs – counter-screen for tau fibril formation inhibitors. hit rate 0.93% among 280,000. tau K18 P301L (four-repeat tau fragment) Alexa594 fluorescence, heparin fibrillization. Potency, µM (series often up to 57.7 µM), without a hit: at the highest dose activity change, negative = decrease; also: potency is read from the fitted curve at half-maximal effect; nearly all actives have a fitted effect of over 55% in size
#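 Human K18 P301L tau (15 uM unlabeled plus 0.24 uM Alexa 594-labeled, final) in 100 mM sodium acetate pH 7 was mixed with compound and 20 uM heparin and incubated 6 hr at 37 C.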
# * = called active by the depositor; ? = inconclusive; / = no result given; ! = not confirmed by another sample; [ ] = remark or other dose. Shown are actives, neighbours in structure and some others; about 5.2% of the full set was active somewhere. Unless noted, calls follow the shape of the dose curve; as a rule, active = well fitted curve in the direction sought with a large enough effect; inconclusive = small, poorly fitted or top-dose-only effect, or another doubt; inactive = no such curve, though single readings can be large; an effect the other way counts as inactive or inconclusive. Unless noted, % is scaled to controls: 0 for no effect and ±100 for the full control effect.
SMILES,Sfp inh,FBPA coupling cs,Tau FP inhib,Tau fibril ThT,Tau fluor cs
C=CCOC(=O)C1=C(C)NC(SCC(=O)Nc2nccs2)=C(C#N)C1c1cccs1 (centres undefined),0%,-1,-14%,?,16µM*[quencher]
CCOc1ccc(S(=O)(=O)NCCN2CCOCC2)c2ccccc12,79µM*,-9,1%,-8%,-12%
CCOCCCNS(=O)(=O)c1ccc2c(c1)OCCO2,17%,2,-5%,16µM*,16µM*[quencher]
CC(=O)Nc1c(C)nn(-c2ccccc2)c1N1CCC(C(=O)Nc2cccc(C(F)(F)F)c2)CC1,/,/,-1%,-3%,-23%
CCc1ccc(Nc2n[n+](-c3ccccc3)c(-c3cc(OC)c(OC)cc3Br)s2)cc1,-8%,0,/,/,/
COC(=O)C1=C(C)NC(=O)/C1=C\c1cc(C)n(-c2cccc(C)c2)c1C,?,-11,3%,25µM*,?
CC(C)[n+]1ccn(C2=C([O-])c3ccccc3C(=O)/C2=N\S(=O)(=O)c2ccccc2)c1,-3%,-44*,-10%,?,-10%
COc1ccc(NC(=O)c2cc(S(=O)(=O)NCCC3=CCCCC3)ccc2F)cc1,/,/,-6%,6%,-28%
O=C(Nc1ccc(Cl)cc1)Nc1nnc(CSCc2ccccc2Cl)s1,10%,10,?,?,2%
CCC(NC(=O)NCc1ccccc1)(C(F)(F)F)C(F)(F)F,18%,0,?,-3%,-3%
Cc1ccc2nc(-c3ccc(NC(=O)CCN4C(=O)c5ccccc5C4=O)cc3)sc2c1,79µM*,-5,3%,-2%,-4%
CCN(CC)C(=O)CSc1nc(-c2cccs2)cc(-c2cccs2)c1C#N,7.9µM*,0,-13%,?,-29%
CCOc1ccc2nc(N3CCCC(C(=O)Nc4ccc(OC)c(Cl)c4)C3)sc2c1 (centres undefined),/,/,?,-9%,?
COC(=O)N[C@@H](c1cccc(C)c1)[C@@H](C)[N+](=O)[O-],-15%,-1,2%,0%,-1%
Cc1ccc(-n2nnnc2CNC(=O)c2cc(C(F)(F)F)cc(C(F)(F)F)c2)cc1C,/,/,-3%,4%,-14%
O=c1oc2ccccc2nc1/C=C(O)/C=C/c1ccc(F)cc1,79µM*,1,15%,8%,2%
CC(C)(C)c1cc[n+](/C(C(=S)Nc2ccccc2F)=C(/[O-])c2ccc3c(c2)OCCO3)cc1,20µM*,-8,-4%,?,-20%
CCOC(=O)c1c(N)sc2c(OCC)c(Br)ccc12,24%,-4,-1%,?,25µM*[quencher]
CS(=O)(=O)N1CCC2(CC1)CN(c1cccc(-c3ccccc3)c1)C2,3%,-2,/,/,/
Cn1c(=O)[nH]c(=O)c2c1nc(SCC(O)CCl)n2Cc1ccccc1 (centres undefined),40µM*,3,/,/,/
CCOC(=O)c1c(-c2ccc(C)cc2)csc1NC(=O)c1cc(=O)c2cc(C)ccc2o1,/,/,?,25µM*,-24%
Cc1ccc(SCCC(=O)N/N=C/c2cccnc2)cc1,9%,-32*,3%,-4%,-3%
Cc1ccc(-c2nnc(SCC(=O)c3ccc(Cl)cc3)n2-c2ccccc2)cc1,/,/,-5%,10%,7%
CCCCN(C)CCCNC(=O)C1CCN(S(=O)(=O)CCC)CC1,/,/,-4%,-4%,-8%
CCOC(=O)c1ccc(NCc2ccc(N(C)C)cc2)cc1,-22%,-1,18%,?,-28%
SMILES,Sfp inh,FBPA coupling cs,Tau FP inhib,Tau fibril ThT,Tau fluor cs
CC(=O)Oc1c(C)cc(OCC(O)CNC(C)C)c(C)c1C (centres undefined),26%,0,-1%,-16%,-19%
COCCn1c(C)cc(C(=O)CSc2nc(C)c(C)c(C)n2)c1C,40µM*,-8,0%,-17%,-14%
CCC(=O)NC(c1cccs1)c1ccc2cccnc2c1O (centres undefined),?,0,-5%,-9%,-10%
Cc1cccc(NC(=O)CSc2nc3ccc(NC(=O)c4cccs4)cc3s2)c1,/,/,?,5%,?
Cn1cc(Cl)c(C(=O)Nc2nc3ccccc3s2)n1,21%,0,10%,-1%,-3%
c1ccc2c(c1)CCC[C@@H]2C1=NCCN1,28%,1,/,/,/
COc1ccc(NC(=O)Nc2sc3nc4n(c(=O)c3c2C)CCC(C)CC4)cc1OC (centres undefined),/,/,?,?,8.9µM*[quencher]
Cn1c(=O)n(Cc2ccccc2Cl)c2ccccc21,?,0,-5%,2%,-2%
Cc1ccc(CN2CCN(C3CCN(C(=O)OC(C)(C)C)CC3)C(=O)C2=O)cc1,/,/,9%,11%,20%
O=C(Nc1ccc(Br)cc1F)N1CC=C(c2c[nH]c3ccccc23)CC1,/,/,-15%,8.9µM*,8.9µM*[quencher]
CCCCC/C=C\C\C=C/C=C/C=C/[C@@H](SCC(N)C(=O)O)[C@@H](O)CCCC(=O)O (some centres undefined),-2%,-1,1%,-4%,-1%
CC(=O)N[C@@H](CS)C(=O)O,35µM*!,4,-10%,?,-13%
CCn1cc(C(=O)NCc2ccc(F)cc2)c(=O)c2cc(S(=O)(=O)N(C)C)ccc21,/,/,-2%,-5%,-23%
COc1ncc2nc(-c3ccc(F)cc3)c(=O)n(C3CC3)c2n1,24%,2,/,/,/
CC/C(=C(/c1ccccc1)c1ccc(OCCN(C)C)cc1)c1ccccc1,50µM*,6,-14%,?,-10%
Nc1ncnc2c1ncn2C1CCCC1,/,/,-16%,-12%,-25%
CC(C)Cn1c(SCc2cccc(F)c2)nc2ccsc2c1=O,/,/,-12%,-5%,-10%
O=C1NN(c2cccc(Br)c2)C(=O)/C1=C/c1ccc(-c2cc([N+](=O)[O-])ccc2O)o1,16%,7,?,2.8µM*,4.5µM*[quencher]
COc1cccc(Nc2cc(-c3ccccc3)nc(C)n2)c1,/,/,-9%,?,28µM*[quencher]
C=CCN1C(=O)N/C(=C/c2ccc(N3CCOCC3)o2)C1=O,?,-12,?,7.9µM*,-28%
